{"source": "the supplement of paper PMC11001985", "data": [{"compound": "C#CCNC(=O)CCSSCCC(=O)NCCc1ccc(C=O)c(C=O)c1", "assay": "lysine labeling ratio R10:1 (500 µM / 50 µM probe), SILAC-ABPP in living cells; higher = lower intrinsic lysine reactivity toward the probe, active = 2 or less", "details": "HeLa; probe concentrations 500 vs 50 µM", "procedure,_shortened": "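Living SILAC light and heavy HeLa cells in PBS at room temperature were treated with an alkyne-tagged, disulfide-linked lysine probe at 50 µM or 500 µM, with forward and reverse label swaps. The mixed lysates were clicked to biotin-azide, digested with trypsin, captured on neutravidin, released with DTT, alkylated and run by LC-MS/MS on a TIMS-TOF Pro. R for each lysine is the filtered median high-probe/low-probe MS1 peptide ratio, taken again as the median over forward and reverse replicates. Any value above 20 is set to 20.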", "values": [{"target": "CEP250 (lysine site: K1048) (UniProt Q9BV73)", "lysine labeling ratio R10:1": "7.19 (inactive)"}, {"target": "CCT4 (lysine site: K42) (UniProt P50991)", "lysine labeling ratio R10:1": "4.65 (inactive)"}, {"target": "ITGA3 (lysine site: K638) (UniProt P26006)", "lysine labeling ratio R10:1": "5.04 (inactive)"}, {"target": "HNRNPA2B1 (lysine site: K120) (UniProt P22626)", "lysine labeling ratio R10:1": "5.33 (inactive)"}, {"target": "NCL (lysine site: K467) (UniProt P19338)", "lysine labeling ratio R10:1": "0.565 (active)"}, {"target": "CLU (lysine site: K322) (UniProt P10909)", "lysine labeling ratio R10:1": "1.38 (active)"}, {"target": "SDCBP (lysine site: K223) (UniProt O00560)", "lysine labeling ratio R10:1": "2.46 (inactive)"}, {"target": "F13A1 (lysine site: K258) (UniProt P00488)", "lysine labeling ratio R10:1": "1.15 (active)"}, {"target": "UniProt Q15149 (lysine site: K1908)", "sequence (Q15149 whole entry)": "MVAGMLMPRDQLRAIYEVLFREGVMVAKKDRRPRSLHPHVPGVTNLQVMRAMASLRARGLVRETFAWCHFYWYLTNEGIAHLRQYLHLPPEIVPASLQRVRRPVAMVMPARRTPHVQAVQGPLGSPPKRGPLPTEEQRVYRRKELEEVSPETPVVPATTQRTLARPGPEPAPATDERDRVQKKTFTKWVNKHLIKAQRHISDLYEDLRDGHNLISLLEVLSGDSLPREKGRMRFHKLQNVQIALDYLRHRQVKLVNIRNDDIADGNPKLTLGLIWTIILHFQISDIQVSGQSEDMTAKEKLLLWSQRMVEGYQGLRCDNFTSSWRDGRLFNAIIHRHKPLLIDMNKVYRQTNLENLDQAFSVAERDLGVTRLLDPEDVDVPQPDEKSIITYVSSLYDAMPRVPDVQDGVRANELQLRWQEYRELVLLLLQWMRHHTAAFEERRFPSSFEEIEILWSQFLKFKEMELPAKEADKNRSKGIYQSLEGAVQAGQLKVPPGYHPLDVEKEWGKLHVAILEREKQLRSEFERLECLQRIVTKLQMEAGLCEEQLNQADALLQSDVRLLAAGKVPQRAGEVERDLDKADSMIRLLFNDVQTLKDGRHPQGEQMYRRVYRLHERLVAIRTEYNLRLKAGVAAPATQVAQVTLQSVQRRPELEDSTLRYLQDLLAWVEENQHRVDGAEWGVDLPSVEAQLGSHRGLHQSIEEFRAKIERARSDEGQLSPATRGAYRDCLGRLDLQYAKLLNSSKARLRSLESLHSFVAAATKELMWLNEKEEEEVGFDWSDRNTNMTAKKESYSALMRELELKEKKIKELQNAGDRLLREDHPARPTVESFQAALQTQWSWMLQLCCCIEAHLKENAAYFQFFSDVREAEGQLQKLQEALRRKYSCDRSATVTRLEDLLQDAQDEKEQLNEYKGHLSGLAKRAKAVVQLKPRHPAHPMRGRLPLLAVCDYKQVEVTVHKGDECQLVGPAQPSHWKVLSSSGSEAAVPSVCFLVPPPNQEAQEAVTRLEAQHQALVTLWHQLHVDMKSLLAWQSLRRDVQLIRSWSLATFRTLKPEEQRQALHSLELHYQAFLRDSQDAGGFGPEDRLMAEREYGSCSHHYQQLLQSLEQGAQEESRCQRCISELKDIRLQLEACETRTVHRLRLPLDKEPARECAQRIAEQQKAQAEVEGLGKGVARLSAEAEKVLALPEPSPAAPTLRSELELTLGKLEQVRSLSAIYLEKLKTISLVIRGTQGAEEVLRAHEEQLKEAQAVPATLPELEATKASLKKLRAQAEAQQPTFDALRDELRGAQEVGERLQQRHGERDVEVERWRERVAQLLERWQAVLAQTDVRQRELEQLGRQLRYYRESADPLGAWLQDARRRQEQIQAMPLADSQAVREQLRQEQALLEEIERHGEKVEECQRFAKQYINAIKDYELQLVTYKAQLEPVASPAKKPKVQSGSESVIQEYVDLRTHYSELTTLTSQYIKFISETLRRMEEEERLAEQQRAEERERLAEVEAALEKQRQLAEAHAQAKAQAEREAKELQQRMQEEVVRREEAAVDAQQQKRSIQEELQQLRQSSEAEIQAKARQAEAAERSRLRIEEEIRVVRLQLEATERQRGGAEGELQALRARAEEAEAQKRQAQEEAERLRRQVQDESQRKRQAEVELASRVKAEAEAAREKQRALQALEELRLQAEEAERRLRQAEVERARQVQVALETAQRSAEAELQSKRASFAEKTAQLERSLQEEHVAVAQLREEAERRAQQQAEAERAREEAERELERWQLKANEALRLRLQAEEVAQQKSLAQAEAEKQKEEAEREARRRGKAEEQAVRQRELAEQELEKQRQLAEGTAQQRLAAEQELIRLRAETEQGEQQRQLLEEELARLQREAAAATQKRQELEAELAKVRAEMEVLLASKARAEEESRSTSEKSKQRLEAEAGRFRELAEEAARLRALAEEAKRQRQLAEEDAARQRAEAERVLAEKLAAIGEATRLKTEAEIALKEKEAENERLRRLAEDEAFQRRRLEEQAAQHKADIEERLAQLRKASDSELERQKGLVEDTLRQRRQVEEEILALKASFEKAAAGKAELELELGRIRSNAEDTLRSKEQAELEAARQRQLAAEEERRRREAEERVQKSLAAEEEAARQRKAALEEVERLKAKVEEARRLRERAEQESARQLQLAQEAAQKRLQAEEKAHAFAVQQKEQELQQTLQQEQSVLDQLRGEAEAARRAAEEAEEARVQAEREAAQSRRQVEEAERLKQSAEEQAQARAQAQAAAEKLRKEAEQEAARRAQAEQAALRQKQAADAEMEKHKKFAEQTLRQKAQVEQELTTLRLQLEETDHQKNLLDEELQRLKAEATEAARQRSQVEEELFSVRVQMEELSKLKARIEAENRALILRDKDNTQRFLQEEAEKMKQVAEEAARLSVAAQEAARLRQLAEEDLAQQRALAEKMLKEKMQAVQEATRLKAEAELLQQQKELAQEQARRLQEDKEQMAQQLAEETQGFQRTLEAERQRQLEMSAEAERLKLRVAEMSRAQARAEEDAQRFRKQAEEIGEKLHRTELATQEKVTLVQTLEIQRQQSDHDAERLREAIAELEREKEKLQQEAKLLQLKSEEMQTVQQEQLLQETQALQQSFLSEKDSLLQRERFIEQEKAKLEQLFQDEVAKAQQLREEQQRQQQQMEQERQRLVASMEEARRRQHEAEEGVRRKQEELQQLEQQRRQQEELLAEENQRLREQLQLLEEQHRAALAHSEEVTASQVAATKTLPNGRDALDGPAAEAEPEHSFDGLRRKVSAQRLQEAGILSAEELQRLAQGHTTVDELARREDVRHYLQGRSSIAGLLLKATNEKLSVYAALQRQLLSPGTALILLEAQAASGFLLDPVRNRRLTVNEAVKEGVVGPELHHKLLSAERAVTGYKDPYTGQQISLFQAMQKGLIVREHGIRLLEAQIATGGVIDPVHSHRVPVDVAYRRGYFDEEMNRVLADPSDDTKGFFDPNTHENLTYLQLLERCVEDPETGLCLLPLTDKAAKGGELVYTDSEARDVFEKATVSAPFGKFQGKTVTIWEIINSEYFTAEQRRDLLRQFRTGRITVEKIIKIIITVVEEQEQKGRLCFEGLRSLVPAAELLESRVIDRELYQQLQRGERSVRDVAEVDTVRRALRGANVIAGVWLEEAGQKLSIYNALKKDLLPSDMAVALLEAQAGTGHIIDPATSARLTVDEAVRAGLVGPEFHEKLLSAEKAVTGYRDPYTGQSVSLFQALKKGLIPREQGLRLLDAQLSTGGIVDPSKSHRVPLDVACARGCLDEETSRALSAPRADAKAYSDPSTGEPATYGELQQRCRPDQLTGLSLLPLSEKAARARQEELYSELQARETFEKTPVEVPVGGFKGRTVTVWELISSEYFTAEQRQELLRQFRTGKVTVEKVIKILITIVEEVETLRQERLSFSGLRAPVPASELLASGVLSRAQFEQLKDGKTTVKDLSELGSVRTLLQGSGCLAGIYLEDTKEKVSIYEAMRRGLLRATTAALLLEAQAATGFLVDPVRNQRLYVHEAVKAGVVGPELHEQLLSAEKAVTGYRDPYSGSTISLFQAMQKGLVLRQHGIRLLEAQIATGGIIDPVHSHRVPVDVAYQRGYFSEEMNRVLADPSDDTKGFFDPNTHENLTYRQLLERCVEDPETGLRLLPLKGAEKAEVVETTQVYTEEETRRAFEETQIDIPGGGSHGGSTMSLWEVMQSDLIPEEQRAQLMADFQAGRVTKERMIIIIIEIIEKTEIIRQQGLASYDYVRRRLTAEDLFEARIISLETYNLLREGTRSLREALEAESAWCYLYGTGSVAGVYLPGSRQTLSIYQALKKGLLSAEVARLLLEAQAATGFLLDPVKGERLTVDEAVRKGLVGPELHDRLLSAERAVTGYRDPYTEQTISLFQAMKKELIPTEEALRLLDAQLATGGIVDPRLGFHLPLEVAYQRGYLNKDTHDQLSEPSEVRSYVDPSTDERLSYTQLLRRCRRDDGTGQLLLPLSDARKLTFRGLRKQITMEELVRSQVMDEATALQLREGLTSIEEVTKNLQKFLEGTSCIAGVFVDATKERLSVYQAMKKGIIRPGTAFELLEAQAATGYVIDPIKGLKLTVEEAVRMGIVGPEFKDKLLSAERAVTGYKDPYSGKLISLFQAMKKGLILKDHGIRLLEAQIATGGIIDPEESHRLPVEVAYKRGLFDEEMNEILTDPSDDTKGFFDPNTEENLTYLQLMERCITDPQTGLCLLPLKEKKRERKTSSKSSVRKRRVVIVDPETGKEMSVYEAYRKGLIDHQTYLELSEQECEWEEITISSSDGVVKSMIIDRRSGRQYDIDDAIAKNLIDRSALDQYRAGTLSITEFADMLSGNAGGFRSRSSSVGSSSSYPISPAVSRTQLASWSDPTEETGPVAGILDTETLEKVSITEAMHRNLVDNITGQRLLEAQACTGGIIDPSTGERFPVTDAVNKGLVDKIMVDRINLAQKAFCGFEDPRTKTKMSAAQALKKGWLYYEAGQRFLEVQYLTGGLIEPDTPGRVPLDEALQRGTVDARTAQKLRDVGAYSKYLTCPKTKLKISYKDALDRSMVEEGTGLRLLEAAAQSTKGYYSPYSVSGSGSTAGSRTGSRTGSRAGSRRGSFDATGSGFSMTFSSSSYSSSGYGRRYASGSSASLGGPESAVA", "lysine labeling ratio R10:1": "3.91 (inactive)"}, {"target": "UniProt Q12904 (lysine site: K35)", "lysine labeling ratio R10:1": "1.92 (active)"}, {"target": "UniProt Q9H336 (lysine site: K242)", "lysine labeling ratio R10:1": "2.36 (inactive)"}, {"target": "PSMB4 (lysine site: K201) (UniProt P28070)", "lysine labeling ratio R10:1": "3.87 (inactive)"}, {"target": "CD151 (lysine site: K186) (UniProt P48509)", "lysine labeling ratio R10:1": "6.68 (inactive)"}, {"target": "UniProt Q9NYQ6 (lysine site: K2118)", "lysine labeling ratio R10:1": "2.31 (inactive)"}, {"target": "UniProt Q15149 (lysine site: K1150)", "lysine labeling ratio R10:1": "3.29 (inactive)"}, {"target": "FLNA (lysine site: K520) (UniProt P21333)", "lysine labeling ratio R10:1": "2.73 (inactive)"}, {"target": "UniProt O94991 (lysine site: K280)", "lysine labeling ratio R10:1": "1.34 (active)"}, {"target": "UniProt P05787 (lysine site: K11)", "lysine labeling ratio R10:1": "6.14 (inactive)"}, {"target": "CLTC (lysine site: K1264) (UniProt Q00610)", "lysine labeling ratio R10:1": "1.58 (active)"}, {"target": "FOLR1 (lysine site: K52) (UniProt P15328)", "sequence (P15328 whole entry, looked up)": "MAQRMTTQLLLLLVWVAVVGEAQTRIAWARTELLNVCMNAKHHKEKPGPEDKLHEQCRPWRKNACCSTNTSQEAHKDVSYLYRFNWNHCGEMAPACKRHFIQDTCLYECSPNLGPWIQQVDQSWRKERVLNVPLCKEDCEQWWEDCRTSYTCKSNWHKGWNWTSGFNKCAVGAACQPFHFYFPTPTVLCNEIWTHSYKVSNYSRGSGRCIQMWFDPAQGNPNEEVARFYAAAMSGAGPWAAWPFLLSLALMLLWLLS", "lysine labeling ratio R10:1": "12.6 (inactive)"}, {"target": "S100A4 (lysine site: K48) (UniProt P26447)", "sequence (P26447 whole entry, looked up)": "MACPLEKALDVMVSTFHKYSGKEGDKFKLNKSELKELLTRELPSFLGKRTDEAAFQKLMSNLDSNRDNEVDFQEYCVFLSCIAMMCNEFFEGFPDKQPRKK", "lysine labeling ratio R10:1": "5.05 (inactive)"}, {"target": "PDIA4 (lysine site: K582) (UniProt P13667)", "lysine labeling ratio R10:1": "2.17 (inactive)"}, {"target": "UniProt P62829 (lysine site: K123)", "lysine labeling ratio R10:1": "0.877 (active)"}]}]}
